MCF10A rerep: A quantitative high throughput screen for small molecules that induce DNA re-replication in MCF 10a normal breast cells. AID 624296, 2012. 350,000 compounds, 2.9% hits. MCF 10A DNA re-replication, Hoechst nuclear intensity, 48 h. Potency, µM (highest dose often 46.1 µM), inactives show at the top dose activity, positive = re-replication, actives largely listed as activators; further: potency means the concentration at half of the fitted maximal effect; % of control where 0% means no effect; nearly all actives have a fitted effect of over 50% in size
Gal4-VP16 FLuc: VP16 counterscreen qHTS for inhibitors of ROR gamma transcriptional activity | 310,000 compounds, 3.5% hits | Potency, µM (titrated, usually from 53.6 µM), for the others: top-dose activity, negative = inhibition, most hits filed as inhibitors | Drosophila S2 Gal4-VP16 UAS-luciferase, luminescence, 20 h;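 further: Gal4-VP16 expression switched on by copper sulfate through the metallothionein promoter; potency means the concentration at half of the fitted maximal effect; on the % scale 0 is the no-effect control and ±100 the full control effect; nearly all actives have a fitted effect of over 50% in size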
IL-1B inflam inh: qHTS for Inhibitors of Inflammasome Signaling: IL-1-beta AlphaLISA Primary Screen; THP-1 LPS/ATP IL-1B secretion, AlphaLISA, 16 h; stronger effect = lower value; activity change, % at 57.5 µM; 360,000 compounds, 4.7% hits; AID 743279, 2014; in the data active means activity change below about -50%; inconclusive means mostly about -30% to -49%; further: on the % scale 0 is the no-effect control and ±100 the full control effect
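Secreted IL-1B measured by AlphaLISA bead assay after 16 h compound exposure of THP-1 cells; compounds (final up to 57.5 uM) added 1 h before LPS (250 ng/mL) and ATP (1.25 mM) stimulation; lower signal means less secretion.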
SW480 rereplic: A quantitative high throughput screen for small molecules that induce DNA re-replication in SW480 colon adenocarcinoma cells; 340,000 compounds, 1.8% hits; Potency, µM (top dose mostly 46.1 µM), for the others: at the top dose re-replication activation, hits mostly activators; SW480 DNA re-replication, Hoechst DNA content imaging, 48 h; further: potency means the concentration at half of the fitted maximal effect; % of control where 0% means no effect; nearly all actives have a fitted effect of over 55% in size
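DNA re-replication was detected as more nuclei of elevated Hoechst intensity after 48 hr exposure to compound (23 nL pinned per well of 250 cells).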
RORgamma inh: qHTS for inhibitors of ROR gamma transcriptional activity. Drosophila S2 Gal4-RORgamma UAS-luciferase reporter, 20 h. Potency, µM (top dose mostly 53.6 µM), for the others: top-dose activity change, negative = inhibition, most hits filed as inhibitors. 310,000 compounds, 5.4% hits. AID 2551, 2010; further: potency means the concentration at half of the fitted maximal effect; on the % scale 0 is the no-effect control and ±100 the full control effect; nearly all actives have a fitted effect of over 60% in size
Target sequence (P51450 whole entry, looked up, the tested form may be a part): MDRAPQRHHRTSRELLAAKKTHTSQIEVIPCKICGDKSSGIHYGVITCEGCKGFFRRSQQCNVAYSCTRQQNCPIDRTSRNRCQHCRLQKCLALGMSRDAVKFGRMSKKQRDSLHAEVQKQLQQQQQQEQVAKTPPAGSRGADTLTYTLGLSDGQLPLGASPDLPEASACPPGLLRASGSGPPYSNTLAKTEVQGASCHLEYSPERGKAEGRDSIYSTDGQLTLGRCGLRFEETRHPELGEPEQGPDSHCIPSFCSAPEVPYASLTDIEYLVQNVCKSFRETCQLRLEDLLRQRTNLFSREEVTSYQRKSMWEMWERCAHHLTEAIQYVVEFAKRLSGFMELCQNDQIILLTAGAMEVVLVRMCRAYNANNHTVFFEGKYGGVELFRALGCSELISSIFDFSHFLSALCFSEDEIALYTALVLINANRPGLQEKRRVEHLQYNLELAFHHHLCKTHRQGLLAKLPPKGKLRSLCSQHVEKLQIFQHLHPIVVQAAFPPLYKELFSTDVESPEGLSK
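Read-out: Photinus luciferase luminescence; inhibitors lower reporter signal. Insect Schneider cells with Gal4-ROR gamma fusion under metallothionein promoter, UAS reporter; 700 uM final copper sulfate induction, 20 hr, ambient temperature.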
* marks the source's active call; other numbers are inactive results; [ ] = dose if it differs, or a comment. Shown are actives, neighbours in structure and some others; about 11% of the full set was active somewhere. Unless noted, the call rests on the fitted dose curve; in most records, active means well fitted curve in the direction sought with a large enough effect; inconclusive means small, poorly fitted or top-dose-only effect, or another doubt; inactive means no such curve, though single readings can be large; an effect the other way counts as inactive or inconclusive.

CCN1CCN(c2ccc(S(=O)(=O)N3CCCCC3)cc2NC(=O)/C=C/c2cc(OC)ccc2OC)CC1 was read as MCF10A rerep 21µM*, Gal4-VP16 FLuc inconclusive, IL-1B inflam inh -98*, SW480 rereplic 149% and RORgamma inh inconclusive.
O=C(NC(=S)Nc1ccc2ncccc2c1)c1ccccc1 was read as MCF10A rerep 10%, Gal4-VP16 FLuc -21%, IL-1B inflam inh -8, SW480 rereplic -6% and RORgamma inh inconclusive.
`O=C(CCc1ccccc1)NCC(c1ccco1)N1CCc2ccccc21` (stereo unspecified) gave MCF10A rerep 4.6µM*, IL-1B inflam inh -7 and SW480 rereplic 18µM*.
Cc1cc(C(=O)N/N=C/c2ccc(OCc3ccccc3)cc2)c(C)o1 was read as MCF10A rerep inconclusive, Gal4-VP16 FLuc -16%, IL-1B inflam inh -22, SW480 rereplic 5% and RORgamma inh inconclusive.
Screening S=c1nc(-c2ccccc2)[nH]n1-c1ccccc1 returned MCF10A rerep -6%, Gal4-VP16 FLuc 11µM*, IL-1B inflam inh 7, SW480 rereplic 4% and RORgamma inh 7.9µM*.
Screening CCOC(=O)C1(Cc2cccc(OC)c2)CCN(Cc2cccnc2)CC1 returned MCF10A rerep -12%, Gal4-VP16 FLuc -18%, IL-1B inflam inh 11, SW480 rereplic -30% and RORgamma inh 11µM*.
Screening Cn1c(CCN2CCCCC2)nc2cc(NC(=O)COc3ccc(Cl)cc3)ccc21 returned MCF10A rerep 3%, Gal4-VP16 FLuc 6%, IL-1B inflam inh -83*, SW480 rereplic inconclusive and RORgamma inh -1%.
COC(=O)c1cc2ccc(OC)cc2c2cc(OC)c(OC)cc12 was read as MCF10A rerep -26%, IL-1B inflam inh -61* and SW480 rereplic 24%.
Screening CCc1ccc(OCc2cccc(C(=O)N/N=C\c3cnn(C)c3C)c2)cc1 returned MCF10A rerep 1%, IL-1B inflam inh 6 and SW480 rereplic inconclusive.
Screening C=C1c2ccccc2O[C@H](C(=O)OCC)C1OC (mixture of isomers) returned Gal4-VP16 FLuc 10%[96.6 µM] and RORgamma inh 1%[96.6 µM].
`Cc1nc(S(=O)(=O)N(C)c2ccccc2)c(C#N)c(C)c1Cl` gave MCF10A rerep inconclusive, Gal4-VP16 FLuc -25%, IL-1B inflam inh inconclusive, SW480 rereplic 9.2µM* and RORgamma inh -47%.
`CCOc1ccc(/C=N/O)cc1` gave MCF10A rerep -5%, Gal4-VP16 FLuc 8%, IL-1B inflam inh 9, SW480 rereplic 2% and RORgamma inh 38%.
For COC(=O)c1ccc(C(/C=C/[C@@H](C)C(=O)NCc2ccccc2)NC(=O)OCc2ccccc2)cc1 (stereo partly specified) the results were Gal4-VP16 FLuc 6% and RORgamma inh 1%.
Cc1cc(C)c(CN2CCN(C(=O)Cn3cnc4c(NCc5ccccc5)ncnc43)CC2)c(C)c1 was read as MCF10A rerep 35%, IL-1B inflam inh inconclusive and SW480 rereplic 5%.
For COc1cccc(CN2CCN(S(=O)(=O)c3ccc(Cl)s3)CC2)c1 the results were MCF10A rerep 12%, Gal4-VP16 FLuc -14%, IL-1B inflam inh -51*, SW480 rereplic -3% and RORgamma inh 31%.
Screening C[C@@H](O)CNC(=O)c1[nH]cnc1C(=O)Nc1ccc(CNC(=O)OC(C)(C)C)cc1 returned IL-1B inflam inh 0.
CC1C(=NO)C(C)C(c2ccccc2)NC1c1ccccc1 (stereo unspecified) was read as MCF10A rerep 30%, Gal4-VP16 FLuc -2%, IL-1B inflam inh 6, SW480 rereplic 12% and RORgamma inh -8%.
O=C1OC(OC(=O)c2cccnc2Nc2cccc(C(F)(F)F)c2)c2ccccc21 (stereo unspecified) was read as MCF10A rerep 12%, Gal4-VP16 FLuc -3%, SW480 rereplic 3% and RORgamma inh 0%.
